Reference: PubChem BioAssay AID1159580 (chemical genetic matrix, 2015)
Where “and” joins values, the source holds several entries; their conditions need not be identical. Equal values may be shown once. The whole screen tested about 5,500 compounds, of which about 2,000 (36%) were called active. Another 18% or so got no clear call; they are omitted. Rule as the data show it: active = normalized growth mostly below about 0.91 (no sharp cut-off); inconclusive = no clear call, values can overlap the other calls; inactive = mostly above about 0.92. The list shows a part of the results.

Assay: chemical genetic growth profiling, strain panel (AID 1159580);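 also: tested at 20 µM; growth read once vehicle control cultures reached saturation at 30 °C; 1 = growth at the plate median or of vehicle wells; lower values mean less growth of the strain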
Settings: S. cerevisiae deletion strains, growth OD

Measured: normalized growth

CCCc1nc(C(C)(C)O)c(C(=O)OCc2oc(=O)oc2C)n1Cc1ccc(-c2ccccc2-c2nn[nH]n2)cc1
inactive: locus YAL013W, strain DEP1, stronger effect = lower value 0.99 | locus YAL021C, strain ccr4, stronger effect = lower value 0.976 | locus YAL026C, strain drs2, stronger effect = lower value 0.966 | locus YAL030W, strain snc1, stronger effect = lower value 0.955 | locus YBL061C, strain skt5, stronger effect = lower value 0.979 | locus YBR009C, strain hhf1, stronger effect = lower value 1 | locus YBR021W, strain FUR4, stronger effect = lower value 0.987 | locus YBR023C, strain chs3, stronger effect = lower value 0.961 | locus YBR171W, strain sec66, stronger effect = lower value 0.957 | locus YBR229C, strain ROT2, stronger effect = lower value 0.989 | locus YBR231C, strain swc5, stronger effect = lower value 0.974 | locus YBR279W, strain paf1, stronger effect = lower value 0.973 | locus YCL011C, strain gbp2, stronger effect = lower value 0.945 | locus YCL016C, strain dcc1, stronger effect = lower value 0.994 | locus YCL029C, strain bik1, stronger effect = lower value 0.982 | locus YCL069W, strain vba3, stronger effect = lower value 0.987 | locus YCR088W, strain abp1, stronger effect = lower value 0.977 | locus YDL005C, strain med2, stronger effect = lower value 0.983 | locus YDL035C, strain GPR1, stronger effect = lower value 1 | locus YDL040C, strain nat1, stronger effect = lower value 0.976 | locus YDL074C, strain BRE1, stronger effect = lower value 1.01 | locus YDL101C, strain DUN1, stronger effect = lower value 0.991 | locus YDL134C, strain PPH21, stronger effect = lower value 0.986 | locus YDL185W, strain tfp1, stronger effect = lower value 0.983 | locus YDL192W, strain arf1, stronger effect = lower value 0.985 | locus YDR001C, strain nth1, stronger effect = lower value 0.945 | locus YDR069C, strain doa4, stronger effect = lower value 0.956 | locus YDR101C, strain arx1, stronger effect = lower value 0.994 | locus YDR137W, strain rgp1, stronger effect = lower value 0.943 | locus YDR150W, strain NUM1, stronger effect = lower value 1 | locus YDR159W, strain sac3, stronger effect = lower value 0.933 | locus YDR162C, strain NBP2, stronger effect = lower value 1 | locus YDR195W, strain ref2 0.922 | locus YDR297W, strain sur2, stronger effect = lower value 0.981 | locus YDR318W, strain mcm21, stronger effect = lower value 0.994 | locus YDR334W, strain swr1, stronger effect = lower value 0.945 | locus YDR335W, strain msn5, stronger effect = lower value 0.952 | locus YDR388W, stronger effect = lower value 0.987 | locus YDR392W, strain spt3, stronger effect = lower value 1.02 | locus YDR502C, strain sam2, stronger effect = lower value 0.986 | locus YEL003W, strain gim4, stronger effect = lower value 0.972 | locus YEL037C, strain rad23, stronger effect = lower value 0.968 | locus YEL061C, strain CIN8 (second series), stronger effect = lower value 0.955 | locus YEL061C, strain CIN8, stronger effect = lower value 1.01 | locus YER015W, strain faa2, stronger effect = lower value 0.99 | locus YER016W, strain bim1, stronger effect = lower value 0.967 | locus YER110C, stronger effect = lower value 0.985 | locus YER111C, strain swi4, stronger effect = lower value 0.965 | locus YER155C, strain BEM2 (second series), stronger effect = lower value 0.906 | locus YER155C, strain BEM2, stronger effect = lower value 1.02 | locus YER167W, strain BCK2, stronger effect = lower value 0.99 | locus YFR010W, strain ubp6, stronger effect = lower value 0.967 | locus YGL078C, strain dbp3, stronger effect = lower value 0.99 | locus YGL086W, strain mad1, stronger effect = lower value 0.986 | locus YGL167C, strain pmr1, stronger effect = lower value 0.957 | locus YGL173C, strain kem1, stronger effect = lower value 0.985 | locus YGL227W, strain vid30, stronger effect = lower value 0.96 | locus YGL240W, strain doc1, stronger effect = lower value 0.949 | locus YGL248W, strain PDE1, stronger effect = lower value 0.99 | locus YGL253W, strain hxk2, stronger effect = lower value 0.962 | locus YGR078C, strain PAC10, stronger effect = lower value 1.02 | locus YGR135W, strain pre9, stronger effect = lower value 0.995 | locus YGR229C, strain SMI1, stronger effect = lower value 1 | locus YGR252W, strain gcn5, stronger effect = lower value 1.02 | locus YHR013C, strain ard1, stronger effect = lower value 0.978 | locus YHR027C, strain rpn1, stronger effect = lower value 0.973 | locus YHR030C, strain SLT2, stronger effect = lower value 0.99 and 0.967 | locus YHR079C, strain IRE1 (second series), stronger effect = lower value 0.984 | locus YHR079C, strain IRE1, stronger effect = lower value 0.954 | locus YHR094C, strain hxt1, stronger effect = lower value 0.989 | locus YHR129C, strain ARP1, stronger effect = lower value 0.987 | locus YHR142W, strain chs7, stronger effect = lower value 1 | locus YHR200W, strain rpn10, stronger effect = lower value 0.981 | locus YIL066C, strain RNR3, stronger effect = lower value 0.994 | locus YIL073C, strain SPO22, stronger effect = lower value 1.02 | locus YIL125W, strain kgd1, stronger effect = lower value 0.989 | locus YIR030C, strain dcg1, stronger effect = lower value 0.982 | locus YJL092W, strain hpr5, stronger effect = lower value 0.982 | locus YJL095W, strain BCK1 (second series), stronger effect = lower value 0.973 | locus YJL095W, strain BCK1, stronger effect = lower value 0.987 and 0.988 | locus YJL115W, strain asf1, stronger effect = lower value 0.967 | locus YJL129C, strain trk1, stronger effect = lower value 0.965 | locus YJL134W, strain LCB3, stronger effect = lower value 0.994 | locus YJL154C, strain vps35, stronger effect = lower value 0.966 | locus YJL164C, strain tpk1, stronger effect = lower value 0.996 | locus YJL166W, strain qcr8, stronger effect = lower value 0.966 | locus YJL168C, strain set2, stronger effect = lower value 0.997 | locus YJL187C, strain SWE1 (second series), stronger effect = lower value 0.987 | locus YJR043C, strain POL32, stronger effect = lower value 0.997 | locus YJR066W, strain TOR1, stronger effect = lower value 0.931 | locus YJR075W, strain HOC1, stronger effect = lower value 1.01
